Data on 31 compounds can be found in PubChem BioAssay (Tox21).

Structures are written as SMILES. Records with an inconclusive call do not appear. Where a call stands in place of a potency, no number is given. Where a structure was tested more than once in an assay, its records may differ in their call. The source made the active and inactive calls. Calls follow the shape of the dose curve; as a rule, active = well fitted curve in the direction sought with a large enough effect in the repeat runs; inconclusive = weak or mixed curves; inactive = no such curve, though single readings can be large; an effect the other way counts as inactive or inconclusive.

A short description of one experiment: Human pregnane X receptor (PXR) small molecule agonists, qHTS cell viability counter screen (AID 1346977). Also: nearly all actives have a fitted effect of over 50% in size. The conditions noted are these: PXR-Luc HepG2 viability, CellTiter-Fluor, 24 h; series mostly up to 92.4 µM. The method, boiled down: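 After a 5hr pre-incubation, PXR-Luc HepG2 cells received compounds plus positive control in DMSO and were kept 24hr at 37C. Cell viability was quantified by fluorescence from CellTiter-Fluor added for the final hour.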
For `O=C(O)C1C(C(=O)O)C2(Cl)C(Cl)=C(Cl)C1(Cl)C2(Cl)Cl` (stereo not drawn), the Potency entry was “inactive”.

As to `C=CC(=O)OCC(CC)CCCC` (stereo not drawn), the Potency entry is “inactive”.

Regarding `Oc1ccc(Cl)cc1`, the Potency entry was “inactive”.

Consider `Cc1cccc(N)c1`, for which the Potency result was “inactive”.

On to `[N-]=[N+]=CC(=O)OC[C@H](N)C(=O)O`, for which the Potency entry is “inactive”.

`Cc1ccc(N)cc1`: the Potency entry is “inactive”.

As for `COP(=S)(OC)SCN1C(=O)c2ccccc2C1=O`, the Potency entry was “inactive”.

As to `O=[N+]([O-])c1cc([As](=O)(O)O)ccc1O`, the Potency entry was “inactive”.

As to `NNc1ccccc1`, the Potency result was “inactive”.

Take `CCCCCCCCCCCCCCCCCC(=O)O`: the Potency entry is “inactive”.

`C=C(C)C(=O)OCC(CC)CCCC` (stereo not drawn): the Potency result is “inactive”.

`CC[N+](=O)[O-]`: the Potency result is “inactive”.

A further experiment is described as follows: Caspase-3/7 induction in HepG2 cells by small molecules, qHTS assay (AID 1346978). Also: nearly all actives have a fitted effect of over 15% in size. The conditions noted are these: HepG2 caspase-3/7 activation, Caspase-Glo luminescence, 17 h; series mostly up to 92.4 µM. The method, boiled down:
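Wild-type HepG2 cells (2,000/well) were settled 5 h at 37 C, 5% CO2, then exposed to compounds in DMSO for 17 h. Caspase-3/7 activity was read by luminescence 30 min after adding Caspase-Glo 3/7 reagent at room temperature.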
For the compound `Clc1cnc(Oc2ccc(Oc3ncc(Cl)cc3Cl)cc2)c(Cl)c1`, the result was inactive.

On to `CCSC(=O)N1CCCCCC1`, for which the outcome was inactive.

Turning to `CNCC(O)c1ccc(O)cc1` (stereo not drawn), the compound was called inactive.

With `CNC(=O)O/N=C(\SC)C(=O)N(C)C`, the outcome was inactive.

Regarding `C=CCN=C=S`, the compound was called inactive.

Turning to `Oc1c(Br)cc(Br)cc1Br`, the compound was classed as inactive.

Consider `CC(=O)C1CCOC1=O` (stereo not drawn), for which the compound was classed as inactive.

In the case of `Nc1cccc(Cl)c1`, the compound was classed as inactive.

Regarding `C/C=C/c1ccc2c(c1)OCO2`, the compound was classed as inactive.

With `Nc1ncc([N+](=O)[O-])s1`, the call was inactive.

For the compound `COC(C)(C)CCCC(C)C/C=C/C(C)=C/C(=O)OC(C)C` (stereo not drawn), the compound was called inactive.

As for `OCC(O)CCl` (stereo not drawn), the call was inactive.

Turning to `CN(C)NC(=O)CCC(=O)O`, the compound was called inactive.

Turning to `Cc1ccccc1N`, the compound was called inactive.

On to `Cc1cc(Cl)ccc1OC(C)C(=O)O` (stereo not drawn), for which the call was inactive.

In the case of `C[C@]12CC[C@H](O)CC1=CC[C@@H]1[C@@H]2CC[C@]2(C)C(=O)CC[C@@H]12`, the call was inactive.

As to `CN1C(=O)CCS(=O)(=O)C1c1ccc(Cl)cc1` (stereo not drawn), the compound was classed as inactive.

With `COC(=O)Nc1cccc(OC(=O)Nc2cccc(C)c2)c1`, the call was inactive.

Consider `C[C@H]1C(=O)O[C@@H]2CCN3CC=C(COC(=O)[C@](C)(O)[C@]1(C)O)[C@H]23`, for which the call was inactive.

`O=C(O)C1C(C(=O)O)C2(Cl)C(Cl)=C(Cl)C1(Cl)C2(Cl)Cl` (stereo not drawn): the compound was classed as inactive.

In the case of `C=CC(=O)OCC(CC)CCCC` (stereo not drawn), the compound was called inactive.

With `Oc1ccc(Cl)cc1`, the result was inactive.

On to `[N-]=[N+]=CC(=O)OC[C@H](N)C(=O)O`, for which the compound was called inactive.

`Cc1ccc(N)cc1`: the compound was called inactive.

Take `COP(=S)(OC)SCN1C(=O)c2ccccc2C1=O`: the call was inactive.

For the compound `O=[N+]([O-])c1cc([As](=O)(O)O)ccc1O`, the call was inactive.

For `NNc1ccccc1`, the compound was classed as inactive.

`CCCCCCCCCCCCCCCCCC(=O)O`: the outcome was inactive.

With `C=C(C)C(=O)OCC(CC)CCCC` (stereo not drawn), the outcome was inactive.

`CC[N+](=O)[O-]`: the outcome was inactive.

A short description of another experiment: Caspase-3/7 induction in CHO-K1 cells by small molecules, qHTS cell viability counter screen (AID 1346979). Also: nearly all actives have a fitted effect of over 35% in size. Also: potency is read from the fitted curve at half-maximal effect. The following applies: CellTiter-Fluor fluorescence, 17 h; series mostly up to 92.4 µM. The method, boiled down:
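Multiplexed with Caspase-Glo 3/7 in CHO-K1 cells, this counter screen added CellTiter-Fluor after 16hr of compound exposure and recorded fluorescence 1hr later.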
(In qHTS, concentration-response curves come from the screen itself.)
As to `Clc1cnc(Oc2ccc(Oc3ncc(Cl)cc3Cl)cc2)c(Cl)c1`, the Potency entry is “inactive”.

For the compound `CCSC(=O)N1CCCCCC1`, the Potency result was “inactive”.

Regarding `CNCC(O)c1ccc(O)cc1` (stereo not drawn), the Potency entry is “inactive”.

Consider `CNC(=O)O/N=C(\SC)C(=O)N(C)C`, for which the Potency result was “inactive”.

Regarding `C=CCN=C=S`, the Potency result is “inactive”.

As to `Oc1c(Br)cc(Br)cc1Br`, the Potency entry was “inactive”.

Regarding `CC(=O)C1CCOC1=O` (stereo not drawn), the Potency result is “inactive”.

Take `Nc1cccc(Cl)c1`: the Potency entry was “inactive”.

Regarding `C/C=C/c1ccc2c(c1)OCO2`, the Potency result is “inactive”.

For the compound `Nc1ncc([N+](=O)[O-])s1`, the Potency is 30.9 µM (active) and inactive.

`COC(C)(C)CCCC(C)C/C=C/C(C)=C/C(=O)OC(C)C` (stereo not drawn): the Potency entry was “inactive”.

With `OCC(O)CCl` (stereo not drawn), the Potency entry is “inactive”.

Take `CN(C)NC(=O)CCC(=O)O`: the Potency entry is “inactive”.

Consider `Cc1ccccc1N`, for which the Potency entry was “inactive”.

In the case of `C[C@]12CC[C@H](O)CC1=CC[C@@H]1[C@@H]2CC[C@]2(C)C(=O)CC[C@@H]12`, the Potency entry is “inactive”.

As for `CN1C(=O)CCS(=O)(=O)C1c1ccc(Cl)cc1` (stereo not drawn), the Potency entry is “inactive”.

As to `COC(=O)Nc1cccc(OC(=O)Nc2cccc(C)c2)c1`, the Potency result is “inactive”.

Consider `C[C@H]1C(=O)O[C@@H]2CCN3CC=C(COC(=O)[C@](C)(O)[C@]1(C)O)[C@H]23`, for which the Potency entry was “inactive”.

In the case of `O=C(O)C1C(C(=O)O)C2(Cl)C(Cl)=C(Cl)C1(Cl)C2(Cl)Cl` (stereo not drawn), the Potency entry is “inactive”.

As for `C=CC(=O)OCC(CC)CCCC` (stereo not drawn), the Potency entry was “inactive”.

In the case of `Oc1ccc(Cl)cc1`, the Potency entry was “inactive”.

Turning to `Cc1cccc(N)c1`, the Potency result was “inactive”.

For `[N-]=[N+]=CC(=O)OC[C@H](N)C(=O)O`, the Potency result was “inactive”.

Take `Cc1ccc(N)cc1`: the Potency entry is “inactive”.

As to `COP(=S)(OC)SCN1C(=O)c2ccccc2C1=O`, the Potency result was “inactive”.

Regarding `O=[N+]([O-])c1cc([As](=O)(O)O)ccc1O`, the Potency result is “inactive”.

Consider `NNc1ccccc1`, for which the Potency result is “inactive”.

`CCCCCCCCCCCCCCCCCC(=O)O`: the Potency result is “inactive”.

On to `C=C(C)C(=O)OCC(CC)CCCC` (stereo not drawn), for which the Potency entry is “inactive”.

On to `CC[N+](=O)[O-]`, for which the Potency result is “inactive”.

The next experiment can be described thus: Caspase-3/7 induction in CHO-K1 cells by small molecules, qHTS assay (AID 1346980). Also: nearly all actives have a fitted effect of over 15% in size. The conditions noted are these: CHO-K1 caspase-3/7 induction, Caspase-Glo luminescence, 17 h; series mostly up to 92.4 µM. The method, boiled down: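 Wild-type cells were seeded at 1,500 per well and settled 5 hr at 37 C, 5% CO2, then exposed to DMSO-dissolved compounds for 17 hr. Caspase-Glo 3/7 reagent was added, and luminescence was read after 30min at room temperature.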
Regarding `Clc1cnc(Oc2ccc(Oc3ncc(Cl)cc3Cl)cc2)c(Cl)c1`, the compound was classed as inactive.

For `CCSC(=O)N1CCCCCC1`, the result was inactive.

On to `CNCC(O)c1ccc(O)cc1` (stereo not drawn), for which the compound was classed as inactive.

With `CNC(=O)O/N=C(\SC)C(=O)N(C)C`, the compound was classed as inactive.

For the compound `C=CCN=C=S`, the compound was called inactive.

On to `Oc1c(Br)cc(Br)cc1Br`, for which the outcome was inactive.

With `CC(=O)C1CCOC1=O` (stereo not drawn), the outcome was inactive.

Turning to `Nc1cccc(Cl)c1`, the compound was called inactive.

As to `C/C=C/c1ccc2c(c1)OCO2`, the result was inactive.

Regarding `Nc1ncc([N+](=O)[O-])s1`, the result was inactive.

Regarding `COC(C)(C)CCCC(C)C/C=C/C(C)=C/C(=O)OC(C)C` (stereo not drawn), the call was inactive.

For the compound `OCC(O)CCl` (stereo not drawn), the compound was classed as inactive.

As for `CN(C)NC(=O)CCC(=O)O`, the outcome was inactive.

In the case of `Cc1ccccc1N`, the compound was classed as inactive.

`Cc1cc(Cl)ccc1OC(C)C(=O)O` (stereo not drawn): the call was inactive.

Regarding `C[C@]12CC[C@H](O)CC1=CC[C@@H]1[C@@H]2CC[C@]2(C)C(=O)CC[C@@H]12`, the result was inactive.

As to `CN1C(=O)CCS(=O)(=O)C1c1ccc(Cl)cc1` (stereo not drawn), the compound was called inactive.

On to `COC(=O)Nc1cccc(OC(=O)Nc2cccc(C)c2)c1`, for which the outcome was inactive.

For `C[C@H]1C(=O)O[C@@H]2CCN3CC=C(COC(=O)[C@](C)(O)[C@]1(C)O)[C@H]23`, the call was inactive.

On to `O=C(O)C1C(C(=O)O)C2(Cl)C(Cl)=C(Cl)C1(Cl)C2(Cl)Cl` (stereo not drawn), for which the outcome was inactive.

`C=CC(=O)OCC(CC)CCCC` (stereo not drawn): the compound was classed as inactive.

For the compound `Oc1ccc(Cl)cc1`, the outcome was inactive.

For the compound `Cc1cccc(N)c1`, the result was inactive.

Consider `[N-]=[N+]=CC(=O)OC[C@H](N)C(=O)O`, for which the compound was called inactive.

With `Cc1ccc(N)cc1`, the result was inactive.

`COP(=S)(OC)SCN1C(=O)c2ccccc2C1=O`: the result was inactive.

For the compound `O=[N+]([O-])c1cc([As](=O)(O)O)ccc1O`, the compound was called inactive.

As to `NNc1ccccc1`, the compound was called inactive.

As to `CCCCCCCCCCCCCCCCCC(=O)O`, the call was inactive.

Regarding `C=C(C)C(=O)OCC(CC)CCCC` (stereo not drawn), the compound was called inactive.

`CC[N+](=O)[O-]`: the call was inactive.
